Rows were chosen to be rich in hits. Some 5% of all compounds tested hit in one or more screens of this group.
USP8 block – human USP8 deubiquitinase inhibition. P40818. AID 1645853. purified USP8, Ub-rhodamine cleavage fluorescence, 30 min. 47,000 compounds, 4.2% hits. inhibition, % at 20 µM
USP10 inh – inhibitors of human USP10 deubiquitinase; purified USP10, Ub-rhodamine fluorescence, 60 min; inhibition, % at 20 µM; 47,000 compounds, 1.1% hits; AID 1645856
USP7 inh – human USP7 deubiquitinase inhibition. Q93009. 47,000 compounds, 0.3% hits. purified USP7, Ub-rhodamine cleavage fluorescence. inhibition, % at 20 µM
UCHL1 block – inhibitors of human UCHL1 deubiquitinase; inhibition, % at 20 µM; purified UCHL1, Ub-rhodamine cleavage fluorescence; 47,000 compounds, 0.2% hits; AID 1645859
Target sequence (P09936 whole entry, looked up): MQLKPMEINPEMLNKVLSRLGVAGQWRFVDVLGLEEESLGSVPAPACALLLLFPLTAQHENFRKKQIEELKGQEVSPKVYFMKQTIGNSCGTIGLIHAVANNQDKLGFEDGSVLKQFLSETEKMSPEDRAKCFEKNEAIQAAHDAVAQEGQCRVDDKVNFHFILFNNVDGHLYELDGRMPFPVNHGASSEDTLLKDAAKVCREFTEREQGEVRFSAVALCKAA
* = called active by the depositor. Rule as the data show it: active = inhibition above about 30%; inactive = the rest.

How did O=C1Nc2ccccc2C2(CCN(S(=O)(=O)c3ccc(F)cc3)CC2)O1 do in these assays?
USP8 block: 8; USP10 inh: 0; USP7 inh: 3; UCHL1 block: -2

Results for COc1ccccc1OCCC(=O)Nc1ccc(C)cc1O ?
USP8 block: -1; USP10 inh: 0; USP7 inh: -15; UCHL1 block: -3

How did COc1ccc(C2c3[nH]c4ccccc4c3C[C@@H]3C(=O)N(c4ccc5c(c4)OCCO5)C(=O)N23)cc1 (some centres undefined) do in these assays?
USP8 block: -69; USP10 inh: -15; USP7 inh: -74; UCHL1 block: -80

Results for O=C(CSc1ccc2nnc(-c3ccncc3)n2n1)Nc1cccc(C(F)(F)F)c1 ?
USP8 block: 90*; USP10 inh: -3; USP7 inh: -15; UCHL1 block: -9

How did c1ccc(OCCOc2ccccn2)nc1 do in these assays?
USP8 block: 13; USP10 inh: 1; USP7 inh: 4; UCHL1 block: -1

How did O=C(NCc1ccccc1Cl)C1CCN(c2ccc(-c3ccccc3)nn2)CC1 do in these assays?
USP8 block: 47*; USP10 inh: 30*; USP7 inh: 9; UCHL1 block: -1

How did Cc1cccc(C)c1NC(=O)CN1C(=O)C2CCCC2=Nc2ccccc21 (centres undefined) do in these assays?
USP8 block: 7; USP10 inh: 21; USP7 inh: 4; UCHL1 block: 2

Results for COc1ccc(CNC(=O)c2ccccc2NC(=O)c2ccc(F)cc2)cc1 ?
USP8 block: 19; USP10 inh: 2; USP7 inh: 7; UCHL1 block: 7

What do the screens show for `O=C1c2c(O)ccc(O)c2C2(Oc3cccc4cccc(c34)O2)C2OC12` (centres undefined)?
USP8 block: 39*; USP10 inh: 14; USP7 inh: 6; UCHL1 block: 45*

Results for O=C(Nc1cc(=O)[nH]c2nc(Cc3ccccc3)nn12)c1ccco1 ?
USP8 block: 48*; USP10 inh: -3; USP7 inh: -5; UCHL1 block: -7

How did CCN1Cc2c(C(=O)Nc3ccccc3C)ncn2-c2ccccc2S1(=O)=O do in these assays?
USP8 block: -11; USP10 inh: 1; USP7 inh: 0; UCHL1 block: -1

How did N#Cc1cccc(CN2CCC(n3c(=O)[nH]c4cncnc43)C2)c1 (centres undefined) do in these assays?
USP8 block: 0; USP10 inh: 1; USP7 inh: 1; UCHL1 block: -2

Results for CCOC(=O)N1CCN(C(=O)Cc2csc(NC(=O)c3ccc(=O)[nH]c3)n2)CC1 ?
USP8 block: 5; USP10 inh: -9; USP7 inh: 7; UCHL1 block: 2

What do the screens show for `CC1CCc2c(sc3ncnc(NC4CC4)c23)C1` (centres undefined)?
USP8 block: 15; USP10 inh: 0; USP7 inh: -14; UCHL1 block: -1

What do the screens show for `CCOc1ccc(/C=C/C(=O)Nc2nnc(C)s2)cc1`?
USP8 block: 24; USP10 inh: 8; USP7 inh: 4; UCHL1 block: 0

What do the screens show for `CC(C)NC(=O)N1C[C@H](OCc2ccccn2)[C@H]2COC[C@H]21`?
USP8 block: -7; USP10 inh: -3; USP7 inh: 9; UCHL1 block: 1

How did Cc1cccc(NC(=O)CCc2nnc3c(=O)n(-c4cccc(F)c4)ccn23)c1 do in these assays?
USP8 block: 38*; USP10 inh: 6; USP7 inh: 7; UCHL1 block: 8

Results for COc1ccc(-c2onc(C)c2C)cc1S(=O)(=O)NCc1ccc(F)cc1 ?
USP8 block: 11; USP10 inh: 58*; USP7 inh: 4; UCHL1 block: 5

Results for CC(C)(C)c1ccc(C(=O)Nc2ccc(O)c(-c3nc4cnccc4o3)c2)cc1 ?
USP8 block: 61*; USP10 inh: 5; USP7 inh: 3; UCHL1 block: 2

What do the screens show for `Cc1ccc(NC(=O)CCc2nnc3c(=O)n(-c4cc(C)cc(C)c4)ccn23)cc1`?
USP8 block: 42*; USP10 inh: 9; USP7 inh: 10; UCHL1 block: 0

What do the screens show for `COc1cc(OC)cc(-c2noc(Cn3c(=O)[nH]c4cc5c(cc4c3=O)OCO5)n2)c1`?
USP8 block: 82*; USP10 inh: 3; USP7 inh: 6; UCHL1 block: 2

How did Cc1ccccc1CNC(=O)CCn1cnc2c(-c3ccccc3)noc2c1=O do in these assays?
USP8 block: 38*; USP10 inh: 6; USP7 inh: -11; UCHL1 block: 3

Results for CCOc1cccc(-c2noc(-c3nn(-c4cccc(C)c4)ccc3=O)n2)c1 ?
USP8 block: 88*; USP10 inh: 9; USP7 inh: -2; UCHL1 block: 8

How did CC(C)(C)c1ccc(C(=O)OCC(=O)Nc2ccc3c(c2)OCO3)cc1 do in these assays?
USP8 block: 12; USP10 inh: 2; USP7 inh: 9; UCHL1 block: 3

Results for O=C1COc2ccc(-c3cc4n(c3)CCc3cc5c(cc3-4)OCO5)cc2N1 ?
USP8 block: 43*; USP10 inh: -4; USP7 inh: -7; UCHL1 block: -1

How did COc1ccccc1C(=O)NCc1nnc(SCC(=O)Nc2cccc(C)c2C)n1C do in these assays?
USP8 block: -6; USP10 inh: -3; USP7 inh: 3; UCHL1 block: 3

How did Cc1ccc(C)c(NS(=O)(=O)c2ccc3c(c2)NC(=O)C(C)C(=O)N3)c1 (centres undefined) do in these assays?
USP8 block: 10; USP10 inh: 5; USP7 inh: 3; UCHL1 block: 0

How did CSc1cccc(NC(=O)c2cc(-c3cccnc3)n[nH]2)c1 do in these assays?
USP8 block: 97*; USP10 inh: 27; UCHL1 block: 4

What do the screens show for `Cc1nn(-c2ccc3nncn3n2)c2c1C(c1cc(F)cc(F)c1)CC(=O)N2` (centres undefined)?
USP8 block: 1; USP10 inh: 0; USP7 inh: 5; UCHL1 block: 2

How did Cc1ccc(-c2cc(C(F)F)n3ncc(C(=O)Nc4ccc(O)cc4)c3n2)cc1 do in these assays?
USP8 block: 60*; USP10 inh: 44*; USP7 inh: 14; UCHL1 block: 8

Results for CN1[C@@H](CCC(=O)N2CC[C@@H](O)C2)CNC(=O)[C@@H]2[C@H]1CCN2C1CCCCC1 ?
USP8 block: -7; USP10 inh: -3; USP7 inh: -6; UCHL1 block: -2

How did O=C(Nc1cccc(C(=O)N2CCCC2C(=O)NC2CCCC2)c1)c1cccc(F)c1 (centres undefined) do in these assays?
USP8 block: 0; USP10 inh: 0; USP7 inh: -23; UCHL1 block: -1

How did Cc1cc(C)c2c(C)c(C(=O)Nc3ccc4c(c3)NC(=O)CO4)oc2c1 do in these assays?
USP8 block: -28; USP10 inh: -1; USP7 inh: 6; UCHL1 block: 1

What do the screens show for `COc1ccc2c(CNC3CCC(C)CC3)c(C(=O)O)n(C)c2c1` (centres undefined)?
USP8 block: 0; USP10 inh: 1; UCHL1 block: -1

Results for CCn1c(SCC(=O)Nc2ccc(C)c(Cl)c2)nnc1-c1ccc2c(c1)OCCO2 ?
USP8 block: 31*; USP10 inh: 18; USP7 inh: 4; UCHL1 block: 5

Compound activity deposited in PubChem by Buhrlage Lab, Dana-Farber Cancer Institute and Novartis Institutes for BioMedical Research (Cambridge, Mass).
